Assay [1] is described as follows: qHTS assay for small molecules that induce genotoxicity in human embryonic kidney cells expressing luciferase-tagged ATAD5 (AID 651632). Note: nearly all actives have a fitted effect of over 15% in size. The procedure, abridged: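 Increased luciferase signal from ATAD5-tagged reporter cells indicates DNA-damage-driven ATAD5 induction. HEK293T cells are treated for 16 hr at 37C before detection with Amplite.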
The nature of assay [2]: qHTS assay for small molecule agonists of the p53 signaling pathway - cell viability (AID 651633; calls by dose curve; note: nearly all actives have a fitted effect of over 30% in size; note: potency is the fitted concentration of half-maximal effect). Put shortly: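 p53RE-bla cells, seeded at 4,000 per well and rested 5 h at 37 C/5% CO2, received compounds in DMSO for 16 h at 37 C. CellTiter-Glo was then added, and luminescence was read after 30 min at room temperature to gauge cytotoxicity.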
On the technique in general: Quantitative high-throughput screening tests each substance at several concentrations.

A short description of assay [3]: qHTS assay for small molecule disruptors of the mitochondrial membrane potential - cell viability (AID 720634; calls by dose curve; note: nearly all actives have a fitted effect of over 20% in size; note: potency is the fitted concentration of half-maximal effect). Put shortly:
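After overnight attachment at 37 C, HepG2 cells received compound or DMSO vehicle for 1 hr. Viability is then taken from ATP-driven luminescence following a 30 min room-temperature CellTiter-Glo step.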

The nature of assay [4]: qHTS assay for small molecule disruptors of the mitochondrial membrane potential (AID 720635). Note: potency is the fitted concentration of half-maximal effect. The procedure, abridged:
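HepG2 cells (2,000/well) attached overnight at 37C, then took compound for 1 hr at 37C, 5% CO2. Mito-MPS dye was added for 30 min; fluorescence was read at 490/535 nm (monomers) and 540/590 nm (aggregates).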

A short description of assay [5]: qHTS assay to test for compound auto fluorescence at 590 nm (red) in HepG2 cells (AID 720674). The procedure, abridged: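 Rose Bengal sodium served as the red fluorophore standard. HepG2 monolayers (overnight attachment, MEM with 10% FBS) were exposed to test compounds for 1 hr at 37 C and read at Ex 540/Em 590 nm.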
The nature of assay [6]: qHTS assay to test for compound auto fluorescence at 535 nm (green) in HepG2 cells (AID 720675).
Assay [7] in a line: qHTS assay to test for compound auto fluorescence at 460 nm (blue) in HEK293 cells (AID 720678). Put shortly:
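Blue read-out at excitation 405 nm and emission 460 nm follows overnight compound exposure of HEK293 cells at 37C in 5% CO2. Activity is given as auto fluorescence equivalency to triamterene.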

Assay [8] in a line: qHTS assay to test for compound auto fluorescence at 590 nm (red) in HEK293 cells (AID 720679). The procedure, abridged:
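Red channel, Ex/Em 540/590nm; signal expressed as equivalency to Rose Bengal sodium. HEK293, 2,000 cells/well, 10% dialyzed FBS; 23 nL compound pinned after 4-5 hr attachment; overnight 37C/5% CO2 before reading.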

Assay [9] can be described thus: qHTS assay to test for compound auto fluorescence at 535 nm (green) in HEK293 cells (AID 720680).
The nature of assay [10]: qHTS assay to test for compound auto fluorescence at 460 nm (blue) in HEK293 cell free culture (AID 720681). The procedure, abridged: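 Test compounds were pinned into cell-free culture medium (DMEM with 10% FBS) and fluorescence was read directly at Ex/Em 405/460 nm. Signals were expressed as fluorescence equivalents of triamterene, with DMSO vehicle as control.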
Assay [11] can be described thus: qHTS assay to test for compound auto fluorescence at 535 nm (green) in HEK293 cell free culture (AID 720682). The procedure, abridged: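 Cell-free medium (DMEM, 10% FBS) receives compound or DMSO by pintool. Plate read directly at Ex 485/Em 535 nm. Signal converted to fluorescein equivalency.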
Assay [12] can be described thus: qHTS assay to test for compound auto fluorescence at 590 nm (red) in HEK293 cell free culture (AID 720683). The procedure, abridged: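 Tox21 10K library compounds were pinned into cell-free DMEM with 10% FBS and fluorescence was read at excitation 540 nm. Activity is expressed as Rose Bengal sodium equivalency.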
Assay [13] can be described thus: qHTS assay to test for compound auto fluorescence at 590 nm (red) in HepG2 cell free culture (AID 720684). Put shortly:
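Measured in medium alone (MEM containing 10% FBS) following pintool addition of compound; emission at 590 nm with 540 nm excitation, referenced to Rose Bengal sodium.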

Assay [14] can be described thus: qHTS assay to test for compound auto fluorescence at 460 nm (blue) in HepG2 cell free culture (AID 720685). The procedure, abridged: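 Compound (23 nL) or DMSO pinned into cell-free MEM with 10% FBS; blue fluorescence read at 405/460 nm excitation/emission, expressed as auto-fluorescence equivalency to triamterene.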
A short description of assay [15]: qHTS assay to test for compound auto fluorescence at 535 nm (green) in HepG2 cell free culture (AID 720686).
The nature of assay [16]: qHTS assay to test for compound auto fluorescence at 460 nm (blue) in HepG2 cells (AID 720687). The procedure, abridged: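 Cells (2,000/well in MEM with 10% FBS) attached overnight at 37 C, then were exposed to compound or DMSO for 1 hr at 37 C, 5% CO2. Fluorescence read at Ex/Em 405/460 nm, expressed as triamterene-equivalent signal.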
The nature of assay [17]: qHTS assay for small molecules that induce genotoxicity in human embryonic kidney cells expressing luciferase-tagged ATAD5 - cell viability (AID 651634; calls by dose curve; note: nearly all actives have a fitted effect of over 25% in size). The procedure, abridged:
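Cytotoxicity counterscreen in HEK293T cells bearing an ATAD5-luciferase reporter: live-cell protease activity measured by CellTiter-Fluor fluorescence after 15.5 hr compound exposure.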

The target of assay [18] is Glucocorticoid receptor (Homo sapiens) (UniProt P04150). Kind of assay: qHTS assay to identify small molecule agonists of the glucocorticoid receptor (GR) signaling pathway (AID 720691; active = well fitted activation curve with a large enough effect in the signal ratio in the repeat runs, not every such curve was filed as active; the % refers to the signal ratio). Put shortly:
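Agonist mode in a HeLa line carrying a GRE-controlled beta-lactamase reporter. Compounds act for 18 h at 37 C before a 2 h room-temperature FRET substrate step and fluorescence reading.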

The target is the same in assay [19]. Kind of assay: qHTS assay to identify small molecule antagonists of the glucocorticoid receptor (GR) signaling pathway (AID 720692; active = well fitted inhibition curve with a large enough effect in the signal ratio in the repeat runs, not every such curve was filed as active; the % refers to the signal ratio). The procedure, abridged: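 Cells plated, rested 4 h at 37 C/5% CO2; compounds in DMSO pin-transferred; dexamethasone added to 5 nM final; 18 h at 37 C; B/G FRET substrate added, 2 h room temperature; fluorescence measured.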
Assay [20] can be described thus: qHTS assay for small molecule agonists of the p53 signaling pathway (AID 651631; calls by dose curve; note: nearly all actives have a fitted effect of over 15% in size; note: potency is the fitted concentration of half-maximal effect). The procedure, abridged:
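p53RE-bla HCT-116 cells; compounds 16 h, 37 °C; LiveBLAzer B/G FRET substrate 2 h RT; fluorescence intensity read-out, qHTS format.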

Molecules are shown by their SMILES. Several values for one entry are separate records, joined by “and”; a condition that tells them apart may be missing. Identical values can stand only once. Records with an inconclusive call do not appear. Activity calls are given as the source filed them. Unless noted, calls come from the whole dose curve; as a rule, active = well fitted curve in the direction sought with a large enough effect in the repeat runs; inconclusive = weak or mixed curves; inactive = no such curve, though single readings can be large; an effect the other way counts as inactive or inconclusive.

Glucocorticoid receptor (Homo sapiens), sequence (P04150 whole entry, looked up): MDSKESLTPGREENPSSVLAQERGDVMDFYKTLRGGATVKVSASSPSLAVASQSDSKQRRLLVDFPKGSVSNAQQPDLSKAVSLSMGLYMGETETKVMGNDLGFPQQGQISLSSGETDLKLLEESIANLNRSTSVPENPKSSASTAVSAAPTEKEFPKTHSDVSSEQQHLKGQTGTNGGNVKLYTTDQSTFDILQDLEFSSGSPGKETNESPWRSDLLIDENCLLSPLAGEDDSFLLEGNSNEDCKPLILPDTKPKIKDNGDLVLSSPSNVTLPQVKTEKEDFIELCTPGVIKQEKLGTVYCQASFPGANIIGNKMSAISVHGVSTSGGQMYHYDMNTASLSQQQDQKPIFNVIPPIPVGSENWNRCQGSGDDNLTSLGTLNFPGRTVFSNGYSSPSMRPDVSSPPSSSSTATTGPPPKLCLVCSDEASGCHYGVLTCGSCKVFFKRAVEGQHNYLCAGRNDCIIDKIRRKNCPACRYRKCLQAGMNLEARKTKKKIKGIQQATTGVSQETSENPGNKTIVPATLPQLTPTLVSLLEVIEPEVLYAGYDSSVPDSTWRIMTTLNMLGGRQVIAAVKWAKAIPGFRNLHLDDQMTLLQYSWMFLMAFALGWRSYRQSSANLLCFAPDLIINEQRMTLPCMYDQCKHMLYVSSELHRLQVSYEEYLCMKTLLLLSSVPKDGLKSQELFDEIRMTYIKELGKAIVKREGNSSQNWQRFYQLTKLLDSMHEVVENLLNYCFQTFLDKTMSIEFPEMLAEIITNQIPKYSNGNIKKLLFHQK

Turning to `Cc1ccc(-c2cc(C(F)(F)F)nn2-c2ccc(S(N)(=O)=O)cc2)cc1`, the Potency entry in assay [1], in assay [6], in [7], in [9], in assay [10] and in [11] was “inactive” throughout. In addition, the Potency entry in assay [14], in assay [15] and in [16] was “inactive” in each case. For the same compound, the Potency is 54.3 µM (active) in assay [2]; 11.9 µM (active) and 12.1 µM (active) and 30.6 µM (active) in assay [3]; 11.9 µM (active) and 7.66 µM (active) and 21.7 µM (active) in assay [4]. Further, the outcome in assay [5], in assay [8], in assay [12] and in assay [13] was inactive.
For `c1cc(C(c2ccc(OCC3CO3)cc2)C(c2ccc(OCC3CO3)cc2)c2ccc(OCC3CO3)cc2)ccc1OCC1CO1` (stereo unspecified), the Potency entry in assay [1], in [2], in [17], in [3], in assay [4] and in [6] was “inactive” each time. The Potency result in assay [7], in assay [9], in assay [10], in [11], in assay [14] and in assay [15] was “inactive” in each case. For the same compound, the Potency entry in assay [18] and in assay [19] was “inactive” in each case. The compound was called inactive in assay [5], in assay [12] and in assay [13].
In the case of `COc1ccc(CCN(C)CCCC(C#N)(c2ccc(OC)c(OC)c2)C(C)C)cc1OC` (stereo unspecified), the Potency entry in [1], in assay [2], in assay [17], in [6], in [9] and in assay [10] was “inactive” throughout. In addition, the Potency entry in [11], in assay [15] and in assay [16] was “inactive” each time. Besides, the result in assay [5], in [8], in assay [12] and in assay [13] was inactive.
`BrC1CCC(Br)C(Br)CCC(Br)C(Br)CCC1Br` (stereo unspecified): the Potency result in assay [1], in assay [17], in assay [3], in [6], in [7] and in assay [9] was “inactive” each time. In addition, the Potency result in assay [10], in [11], in assay [14] and in assay [15] was “inactive” each time. Moreover, the Potency in [2] is 15.3 µM (active) and 25.9 µM (active); in assay [4] it was 3.84 µM (active) and 9.19 µM (active). Also, the result in assay [5], in [12] and in assay [13] was inactive.
Take `CC[C@]1(O)C[C@@H]2CN(CCc3c([nH]c4ccccc34)[C@@](C(=O)OC)(c3cc4c(cc3OC)N(C)[C@H]3[C@@](O)(C(=O)OC)[C@H](OC(C)=O)[C@]5(CC)C=CCN6CC[C@]43[C@@H]65)C2)C1`: the Potency was 0.0422 µM (active) in assay [20]; 1.88 µM (active) and 944 nM (active) in assay [4]. The Potency result in assay [3], in [6], in [7], in assay [9], in assay [10] and in [11] was “inactive” in each case. Further, the Potency entry in assay [14], in assay [15], in assay [16] and in assay [18] was “inactive” each time. The result in [5], in [8] and in assay [12] was inactive.
For `CC(C)CCOCc1ccccc1`, the Potency result in [1], in assay [2], in assay [17], in [3], in assay [6] and in [9] was “inactive” throughout. The Potency entry in assay [10], in [11], in assay [14], in assay [15], in assay [16] and in [18] was “inactive” in each case. In addition, the Potency entry in [19] was “inactive”. Also, the compound was classed as inactive in assay [5], in assay [8], in assay [12] and in [13].
Turning to `COc1ccc(Cc2cnc(N)nc2N)cc1OC`, the Potency result in assay [1], in [2], in assay [17], in assay [3], in assay [4] and in assay [6] was “inactive” each time. Moreover, the Potency entry in [7], in assay [9], in assay [10], in [11], in [14] and in assay [15] was “inactive” in each case. Moreover, the Potency result in assay [16] and in assay [18] was “inactive” each time. The compound was classed as inactive in [5], in assay [12] and in assay [13].
For `CCOc1ccccc1C(N)=O`, the Potency result in assay [20], in assay [2], in assay [3], in [4], in assay [6] and in [7] was “inactive” throughout. The Potency result in assay [9], in assay [10], in [11], in assay [14], in assay [15] and in assay [18] was “inactive” throughout. In addition, the Potency result in assay [19] is “inactive”. For the same compound, the result in [5], in assay [12] and in assay [13] was inactive.

Source of the values: PubChem BioAssay (Tox21).
